Measurements published in the OligoGym collection.

These sequences were tested against SPATA2 (assay: pooled miR-30 sensor sort-seq; sequence = guide strand). Conditions: shRNA.
Further: reference of the scale not given here.

Sequence | sensor-assay potency score (higher = more potent)
TTGTGAGTGGATTTCTAGCATC | -1.52
TCACTCTTTTTGTAGCAGGGGT | -0.679
TCTTCCAGTAATGTCGACTTGA | 0.423
TGAGTGGATTTCTAGCATCTGC | -1.11
TCTGAGCAGCCACACATCCGGC | -1.47
TGAGACTTTTGAACACTGGGTG | 0.544
TTGACAGTACAGTAAGAGGGGC | -0.34
TCATAGAACTGGATCAGCCGGA | 0.651
TTGATGTAGCCCTTGGAGCTGG | -0.512
TGGAACTGCACGTACTTCCGAA | -0.761
TTGTCCTTCACTTGTGAGTGGA | -0.193

Each sequence was assayed against SPATA5L1 in the same assay as above. Conditions: shRNA.

Sequence | sensor-assay potency score (higher = more potent)
AAAAACTTCTTGAAACTCCTGT | 1.07
TTCTTGAACATCACATCCTGTC | -0.27
TTCTGAATCTCCAACAAACGGT | -0.635
TTAACTTCAGTTTTACATCTTC | 0.121
TTATCTAATCTTCCAGGTCGTA | -0.899
TGATCTTATCTAATCTTCCAGG | -0.767
TTGAACATCACATCCTGTCTTG | 0.227
TTGCTTGTCGAAATATCTGAGA | -0.878
TAATCTTCCAGGTCGTAACAAA | -1.18
TATCTAATCTTCCAGGTCGTAA | -0.994
TTGTCTTAAGTCCAACACCATC | -1.76
TAGATGATCTTATCTAATCTTC | -0.209

The sequences below were run against SPATS2L in the same assay as above. Conditions: shRNA.

Sequence | sensor-assay potency score (higher = more potent)
TTGGTTAGAAGATCCATTCTGC | 0.635
TTGATCTTCTTCACGGAACTAT | -0.0493
TTTAGAACTTGAATTGCACTGC | 0.683
TATTGTTCTTCTTTTTTCCTGT | 0.296
TTCGTTAGCAGAATCTGTGGAC | 0.593
TTGTCTTTAGCATCTTTGTTGC | -0.548
TTCATTATTGCTTTTGTTGGGA | 0.203
TTGTTGGGAACAACTGATCTAA | -0.513
TATCTAGTTAGAGAAACGGTGC | -0.565
TATATTCTGATTGACACTCTTT | 0.138
TTCTTCTTTAACTTTATCCATT | -1.35
TTGAATTGCACTGCCATCCACA | 0.0707

What follows are sequences tested against SPESP1 in the same assay as above. Conditions: shRNA.

Sequence | sensor-assay potency score (higher = more potent)
TTGTTTGGTTTGATCGACCAGA | -0.327
TTTCTATCGCAGTTTCACCTGA | -0.0302
TCCATGTGTAACTAGCTCCTTA | -0.658
TAGATCTAGAATTACACAGCAT | -0.409
TTAATTTATGTTCTGCTGCTGC | -0.241
